FMDV inh: blocks foot and mouth disease virus; FMDV antiviral cell-based qHTS; Potency, µM (titrated, usually from 57.9 µM), actives largely listed as inhibitors; 410,000 tested, 1.2% active; AID 1159524; calls by dose curve; tested in HEK293T cells; further: read-out not given here; nearly all actives have a fitted effect of over 45% in size
AmpC detergent: AmpC beta-lactamase inhibition with detergent present | P00811 | AmpC hydrolysis of nitrocefin, absorbance 480 nm, 0.01% Triton | Potency, µM (top dose mostly 114 µM), usual class: inhibitors | 370,000 tested, 0.041% active; further: nearly all actives have a fitted effect of over 25% in size
Target sequence (P00811 whole entry, looked up): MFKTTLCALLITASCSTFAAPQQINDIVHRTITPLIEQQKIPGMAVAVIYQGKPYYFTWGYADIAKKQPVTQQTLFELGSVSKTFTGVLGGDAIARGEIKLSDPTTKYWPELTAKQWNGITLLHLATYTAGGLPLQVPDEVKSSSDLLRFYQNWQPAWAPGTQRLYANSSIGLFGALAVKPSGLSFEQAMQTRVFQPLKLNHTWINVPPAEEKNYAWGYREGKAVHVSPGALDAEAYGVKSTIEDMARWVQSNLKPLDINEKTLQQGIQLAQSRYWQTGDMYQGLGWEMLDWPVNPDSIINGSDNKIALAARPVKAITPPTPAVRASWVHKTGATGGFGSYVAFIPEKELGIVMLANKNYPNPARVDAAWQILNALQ
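AmpC (5.3 nM in the dispensed reagent) in 20 mM phosphate pH 7.0 with 0.01% (detergent screen) or 0.0001% Triton X-100 was preincubated with compounds for 15 min at room temperature. Nitrocefin was then added from an 800 uM solution, and hydrolysis was followed at 480 nm.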
HCMV antiviral: inhibitors of human cytomegalovirus | 410,000 tested, 4.5% active | activity change, negative = inhibition, % at 57.5 µM | HFF cells, HCMV-luciferase reporter, 72 h; active compounds read low; in the data active means activity change below about -60%; inconclusive means no clear call, values can overlap the other calls; inactive means above about -39%
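After 16 h attachment at 37C, HFF cells received test compound and HCMV-luciferase (1 PFU/cell); reporter luminescence read 72 h later, data normalized against buffer-only and known inhibitor Salinomycin.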
AmpC no deterg: AmpC beta-lactamase inhibition without detergent | P00811 | AmpC nitrocefin hydrolysis, absorbance 480 nm, 0.0001% Triton | Potency, µM (top dose mostly 57.1 µM), usual class: inhibitors | 330,000 tested, 0.52% active | AID 485341; further: nearly all actives have a fitted effect of over 20% in size
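20 mM phosphate pH 7.0 + 0.01% (detergent screen) or 0.0001% Triton X-100; 5.3 nM AmpC reagent; cpd preinc 15 min RT; nitrocefin (800 uM stock) to start; A480 q20 s × 4 min; Activity was normalised to no-enzyme and no-compound control wells.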
HCV inhibitor: blocks hepatitis C virus; Potency, µM (highest dose often 41.8 µM), actives largely listed as inhibitors; 340,000 tested, 3.4% active; Huh7.5.1 HCVcc-Cre infection, luciferase reporter, 44 h
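Reporter virus HCVcc-Cre (~0.5 moi) infects cells exposed to compound; seeding density 1,000 cells/well with 4 h settling beforehand. Luminescence, 15 sec read, taken 44 h post-infection following a 15 min RT substrate incubation.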
Large screens that a line does not name were inactive; ! = not active in a repeat. Shown are actives, neighbours in structure and some others; about 7.3% of the full set was active somewhere. Unless noted, the call rests on the fitted dose curve; in most records, active means well fitted curve in the direction sought with a large enough effect; inconclusive means small, poorly fitted or top-dose-only effect, or another doubt; inactive means no such curve, though single readings can be large; an effect the other way counts as inactive or inconclusive.

O=C1NC(=O)N(Cc2ccco2)C(=O)/C1=C\c1cccn1CCOc1ccc(Cl)cc1	FMDV inh 35µM, AmpC detergent inconclusive
COc1ccc(C(CC(=O)N2CCCC(C)C2)c2c(OC)cc(OC)c3ccc(=O)oc23)cc1 (stereo not drawn)	HCV inhibitor 11µM
Cc1cc(C)c2nc(NNC(=O)c3ccc(S(=O)(=O)N4CC(C)CC(C)C4)cc3)sc2c1 (stereo not drawn)	HCMV antiviral -98, HCV inhibitor 7.1µM
O=C1Nc2ccccc2C12OCCCO2	none
CCOc1ccc(-c2cc(CCCC(=O)NCCc3ccc(Cl)cc3)no2)cc1	none (no result: AmpC no deterg, HCV inhibitor)
CCCCn1nc(C(=O)Nc2ccc3c(c2)OCCO3)c2ccccc2c1=O	HCMV antiviral -69, HCV inhibitor inconclusive
COc1ccccc1N1CCN(C(=O)c2oc3ccccc3c2N)CC1	none (no result: AmpC no deterg, HCV inhibitor)
O=C(CNS(=O)(=O)c1ccccc1)Nc1cccc([N+](=O)[O-])c1	AmpC detergent inconclusive
Cc1ccc(C(=O)NC(C#N)=C(Cl)Cl)cc1	FMDV inh inconclusive, HCMV antiviral -99, HCV inhibitor 6.3µM
COc1ccccc1NS(=O)(=O)c1ccc(C(=O)N2CCCC(C(F)(F)F)C2)cc1 (stereo not drawn)	none
COc1ccc(NC(=O)Cn2c(=O)n(Cc3nc(-c4ccccc4)no3)c(=O)c3ccccc32)cc1Cl	none (no result: AmpC no deterg, HCV inhibitor)
CC1(C)C(=O)Nc2ccccc2N1C(=O)COC(=O)c1ccc(NC(N)=O)cc1	HCV inhibitor inconclusive (no result: HCMV antiviral)
CN1CCc2c(sc(N)c2C(=O)c2ccc(Cl)cc2)C1	none
CN(C)C(=O)c1ccc(Nc2cc3c(cn2)cc(-c2cccnc2)n3Cc2ccccc2)cc1	none (no result: FMDV inh, AmpC detergent, AmpC no deterg, HCV inhibitor)
CCN(CCCNC(=O)c1cc2cc3ccc(OC)cc3nc2s1)c1cccc(C)c1	HCMV antiviral -68 (no result: AmpC no deterg, HCV inhibitor)
COc1cc2nc(N3CCNCC3)nc(N)c2cc1OC	AmpC detergent inconclusive, HCMV antiviral inconclusive, HCV inhibitor 22.4µM
O=[N+]([O-])c1ccc(Sc2nccn2Cc2ccccc2)cc1	AmpC detergent inconclusive, HCMV antiviral -77 (no result: FMDV inh)
COc1ccccc1CN1CCOc2ccc(C(C)(O)COc3ccccc3)cc2C1 (stereo not drawn)	none (no result: AmpC detergent, HCMV antiviral, AmpC no deterg, HCV inhibitor)
O=C(Cn1cnc2c(NCc3ccccc3)ncnc21)N1CCN(c2ccccn2)CC1	none (no result: AmpC detergent)
O=C(Nc1ccccc1F)Nc1ccccc1N1CCCCC1	FMDV inh inconclusive, HCMV antiviral -83, HCV inhibitor 14µM
COc1cc2[nH]c(=O)n(CCCCCC(=O)NCCc3ccccc3)c(=O)c2cc1OC	none (no result: AmpC no deterg, HCV inhibitor)
CCCS(=O)(=O)c1c(S(=O)(=O)CCC)c2c(N)cccn2c1C(=O)c1ccc(OC)cc1	HCMV antiviral inconclusive, HCV inhibitor 25µM
Cc1cccc(NC(=S)N=Nc2c(O)n(C)c3ccc(S(=O)(=O)N4CCOCC4)cc23)c1	HCV inhibitor 1.58µM!
COc1ccc(/C=C/C(=O)NCCc2ccc(OC)c(OC)c2)cc1	FMDV inh inconclusive, AmpC detergent inconclusive
Cc1oc(-c2ccc(Cl)cc2)nc1CN1CCC(C(=O)NCCCN2CCCC(C)C2)CC1 (stereo not drawn)	HCMV antiviral -101, HCV inhibitor 1.8µM
O=C(Nc1cccc(Cl)c1)N1Cc2ccccc2Oc2ncccc21	none (no result: AmpC no deterg, HCV inhibitor)
C[C@]12CCC(=O)C=C1CCC1C2C(O)C[C@]2(C)C1CC[C@]2(O)C(=O)CO (stereo partly drawn)	none (no result: AmpC detergent, HCMV antiviral, AmpC no deterg, HCV inhibitor)
CC(Oc1ccc(F)cc1)C(=O)Oc1ccc(N(C)S(=O)(=O)c2ccccc2)cc1 (stereo not drawn)	none
C#Cc1ccc([C@H]2C=C(C(=O)N3CCN(Cc4ccccc4)CC3)O[C@@H](OCc3ccc(CO)cc3)C2)cc1	HCMV antiviral -76, HCV inhibitor inconclusive
CCN(CC)CCC(=O)N1c2ccccc2Sc2ccc(Cl)cc21	HCMV antiviral inconclusive, HCV inhibitor inconclusive
Cn1nc(C(=O)Nc2cc(Cl)ccc2N2CCCC2)c2ccccc2c1=O	HCV inhibitor inconclusive
CN1CCN(CCCNC(=O)C2CC(=O)N(C3CCCCC3)C2)CC1 (stereo not drawn)	none
Cc1nn(-c2ccccc2)c(N2CCCC2)c1/C=N/NC(=O)c1cc(-c2cccnc2)nc2ccccc12	HCV inhibitor 14.1µM
CCCS(=O)(=O)c1c(S(=O)(=O)CCC)c2cc(C(C)(C)C)ccn2c1C(=O)c1ccccc1	FMDV inh inconclusive, HCMV antiviral -64 (no result: AmpC no deterg, HCV inhibitor)
Cc1ccc(C)c(NC(=O)CN(C)C(=O)CCN2C(=O)c3ccccc3C2=O)c1	none
Cc1ccc(C(=O)Nc2cccc(-c3nc(CNC(=O)[C@@H]4C[C@@H](C)NC(=S)N4)c(C)o3)c2)s1	none (no result: AmpC detergent, HCMV antiviral, AmpC no deterg, HCV inhibitor)
